Compounds with a hit are over-represented: about 32% of the library has one in this group of screens.
CYP2C19 activ – human CYP2C19 activators, primary screen, biochemical, luminescence; Cytochrome P450 2C19 (Homo sapiens), P33261; recombinant CYP2C19, luciferin-H EGE luminescence; hits give high values; 0 = fully inhibited enzyme, 1 = untreated enzyme; activation factor at 5 µM; 96,000 tested, under 10 active;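 active means activation factor of at least 2 at 5 µM in the primary screen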
Target sequence (P33261 whole entry, looked up): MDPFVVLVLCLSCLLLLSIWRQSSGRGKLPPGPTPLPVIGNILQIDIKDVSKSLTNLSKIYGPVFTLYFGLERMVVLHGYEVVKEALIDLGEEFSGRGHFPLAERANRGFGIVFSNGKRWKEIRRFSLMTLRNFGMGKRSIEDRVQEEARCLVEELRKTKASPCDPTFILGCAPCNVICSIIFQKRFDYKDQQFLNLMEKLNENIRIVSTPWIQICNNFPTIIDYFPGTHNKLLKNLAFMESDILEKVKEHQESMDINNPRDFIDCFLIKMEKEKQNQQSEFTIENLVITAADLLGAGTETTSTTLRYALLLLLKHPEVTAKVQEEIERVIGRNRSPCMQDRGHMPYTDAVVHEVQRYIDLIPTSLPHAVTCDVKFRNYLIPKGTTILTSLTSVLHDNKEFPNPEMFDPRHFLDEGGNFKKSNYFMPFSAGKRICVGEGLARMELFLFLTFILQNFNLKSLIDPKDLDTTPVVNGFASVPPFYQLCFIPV
CYP2C19 inhib – blockers of cytochrome P450 2C19 activity – biochemical, luminescence, ADME assay, primary screen; P33261; CYP2C19 Supersomes, luciferin-H EGE luminescence, 30 min; inhibition, % at 5 µM; actives 21% (n = 96,000); AID 778, 2007;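 active means CYP2C19 inhibition above a set limit at 5 µM in the primary screen, cut at about 50% in these data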
CYP2C9 inh – blockers of cytochrome P450 2C9 activity – biochemical, luminescence, ADME assay, primary screen. P11712. CYP2C9 Supersomes, luciferin-H conversion. inhibition, % at 5 µM. actives 20% (n = 96,000). AID 777, 2007;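 active means blocking of liver enzyme CYP2C9 beyond about 50% at 5 µM, limit read from the data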
PostGolgi yeast – phenotypic screen on post-Golgi transport, primary screen | post-Golgi transport phenotypic cell assay | inhibition, % at 10 µM | actives 0.9% (n = 98,000) | AID 739, 2007;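 further: yeast cells grown in 1536-well plates; yeast grown about 18 h at 30C before absorbance read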
CYP2C9 activ – human CYP2C9 activators, primary screen, biochemical, luminescence; AID 1024, 2008; Cytochrome P450 2C9 (Homo sapiens), P11712; recombinant CYP2C9, luciferin-H conversion; hits give high values; factor 1 = untreated enzyme, 0 = blocked; actives 1.4% (n = 96,000); activation factor at 5 µM;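 active means activation factor of 2 or more for CYP2C9 at a 5 µM dose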
PostGolgi ctrl – growth inhibition of yeast control strain, primary screen, counter-screen for post-Golgi transport modulator project | efflux-deficient yeast background strain, growth absorbance A615, 16 h | inhibition, % at 10 µM | actives 5% (n = 98,000) | AID 738, 2007
Of the large screens only hits and unclear results are named; the others gave an inactive call. Unless noted, no stated cut-off is given here; in the data, active means inhibition above about 30%; inactive means the rest.

O=C(O)CCCCCNC(=O)c1ccccc1	none
NC(N)=Nc1nc(CCN2C(=O)c3ccccc3C2=O)cs1	CYP2C19 inhib 55
Cc1ccc(OCC(=O)N2CCN(c3ccc([N+](=O)[O-])c(N4CCOCC4)c3)CC2)cc1	CYP2C9 inh 57
COc1cc(OC)c(NC(=O)Cn2cccc2)cc1Cl	none
O=C(Cn1c(C(F)(F)F)nc2ccccc21)Nc1ccccc1N1CCOCC1	CYP2C9 inh 82.4
Cc1ccccc1NC(=S)NC1CC2CCC(C1)N2Cc1ccco1 (stereo unspecified)	none
O=C(CCSc1nc(-c2ccco2)cc(C(F)(F)F)n1)N1CCN(c2ccccc2)CC1	CYP2C19 inhib 81, CYP2C9 inh 76
CCOc1ccc(NC(=O)COC(=O)Cc2ccc(S(=O)(=O)N3CCOCC3)s2)cc1	none
O=C(c1ccco1)c1cn(CC(=O)N2CCCc3ccccc32)c2ccccc12	CYP2C19 inhib 98, CYP2C9 inh 100
N#Cc1cccc(NC(=O)CSc2ccc3c4c(cccc24)C(=O)c2ccccc2-3)c1	CYP2C9 inh 74
c1ccc(Cn2ccnc2SCc2nnc(-c3ccccc3)o2)cc1	none
COC(=O)c1ccccc1NC(=O)C1CC(=O)N(c2ccc(C)cc2)C1 (stereo unspecified)	CYP2C9 inh 57
COc1ccc(S(=O)(=O)n2nc(C)cc2C)c(C)c1C	CYP2C9 activ 2.4
CCN(CC)C(=O)c1oc2ccc(S(=O)(=O)N3CCCCCC3)cc2c1C	CYP2C19 inhib 51
Cc1ccc2cc(CN(Cc3ccco3)C(=O)C3CCCCC3)c(=O)[nH]c2c1C	PostGolgi ctrl 35
CCOC(=O)N1CCN(C(=S)NCCOC)CC1	none
COc1ccc(NC(=O)c2cccc(Cn3cc(Br)cn3)c2)cn1	CYP2C19 inhib 71, CYP2C9 inh 78
COc1ccc(NC(=O)CCN2CCN(S(=O)(=O)c3ccc(C(C)C)cc3)CC2)cc1	CYP2C9 inh 65.9
CC1(C)OC(=O)C(C(c2ccccc2)C(C#N)C(N)=O)=C(O)O1 (stereo unspecified)	none
COc1ccc(/C=N/NS(=O)(=O)c2ccccc2)cc1OS(=O)(=O)c1ccccc1	CYP2C9 inh 94
S=c1nn[nH]n1C12CC3CC(CC(C3)C1)C2	none
CCC(C)NC(=O)COc1ccc(S(=O)(=O)N2CCOCC2)cc1 (stereo unspecified)	none
O=C(COC(=O)C12CC3CC(CC(C3)C1)C2)Nc1ccc(OC(F)F)cc1	none
O=C(COC(=O)c1ccc(S(=O)(=O)Nc2ccccc2)cc1)NCCN1C(=O)CSC1=O	CYP2C19 inhib 62, CYP2C9 inh 81
Cc1ccccc1NC(=O)C1CCCN(S(=O)(=O)c2cnc[nH]2)C1 (stereo unspecified)	CYP2C19 inhib 63.5, CYP2C9 inh 56.3, PostGolgi ctrl 60.0
CCN1C(=O)N/C(=C/c2ccc(Sc3ccc(C)cc3)o2)C1=O	none
O=C1CC(N2CCN(S(=O)(=O)c3cccc(C(F)(F)F)c3)CC2)C(=O)N1Cc1ccccc1 (stereo unspecified)	CYP2C19 inhib 59
CC(C)(C)NC(=S)Nc1ccc(Nc2ccccc2)cc1	CYP2C9 inh 54.3
CCOc1ccc(S(=O)(=O)N2CCN(Cc3ccccc3)CC2)c2cccnc12	none
CN(C)/C=C/C(=O)c1cccc(Cl)c1	PostGolgi ctrl 45
CC(C)C(c1nnnn1Cc1ccccc1)N(Cc1ccco1)Cc1cccs1 (stereo unspecified)	CYP2C19 inhib 95.8, CYP2C9 inh 88.8
COCCn1c(=N)c(C(=O)NCc2ccco2)cc2c(=O)n3ccccc3nc21	none
COc1ccccc1NC(=O)Cc1noc(CSc2nnc(C)s2)n1	none
O=C(O/N=C/c1cccc([N+](=O)[O-])c1)C1CC1	none
CSCC[C@@H](C(=O)NCc1cccs1)N1Cc2ccccc2C1=O	CYP2C19 inhib 59
CCOc1c(OC)cccc1C1CC(=O)Nc2cc(OC)c(OC)cc21 (stereo unspecified)	none (no result: CYP2C19 activ, CYP2C19 inhib, CYP2C9 inh, CYP2C9 activ)
COc1ccc(C=O)cc1COc1ccc(Cl)cc1[N+](=O)[O-]	none
CCOC(=O)c1c(C)oc(/N=C/c2ccccc2O)c1C#N	none
COc1ccc(Cc2nnc(SCC(=O)Nc3ncc(C)s3)o2)cc1	none
COc1ccc(N(C(=O)c2ccc(F)cc2)C2=CC3CCC(C2)N3C)cc1 (stereo unspecified)	none
COc1ccc(-c2cc3ccc(OCc4nn[nH]n4)cc3oc2=O)cc1OC	CYP2C9 inh 59
O=C(CSc1n[nH]c(-c2ccc(S(=O)(=O)NC3CCCCC3)cc2)n1)N1CCCC1	CYP2C19 inhib 87, CYP2C9 inh 51, PostGolgi ctrl 32
CC(=O)c1ccc(NS(=O)(=O)c2cccc(C)c2)cc1	CYP2C19 inhib 99, CYP2C9 inh 95
Cc1ccc(C)c2[nH]c(=O)c(CN(Cc3nnnn3C3CCCCC3)CC3CCCO3)cc12 (stereo unspecified)	CYP2C19 inhib 93, CYP2C9 inh 65
O=C(CSc1ncccc1-c1nc2ccccc2[nH]1)N1CCN(c2ccccc2F)CC1	none
Cc1ccccc1-n1cnnc1SCC(=O)N1CCN(c2ccccc2)CC1	none
COc1ccc(OC)c(C(=O)c2coc3ccc(O)cc23)c1	CYP2C19 inhib 69.8, CYP2C9 inh 73.1
CCn1cnc2scc(-c3ccccc3)c2c1=O	none
Cc1ccc(-n2nc(C)c3c2OC(N)=C(C#N)C3c2ccncc2)cc1 (stereo unspecified)	none
CCn1c(Cc2ccccc2)nnc1SCC(=O)Nc1ccc2c(c1)OCCO2	CYP2C19 inhib 68, CYP2C9 inh 58
S=c1[nH]nc(-c2ccccc2)n1Cc1ccccc1	CYP2C19 inhib 61.8
CCOc1ccc(N2CC(=O)N/C2=N\c2nc(C)cc(C)n2)cc1	none
CC1(C)CC(=O)CC(=Nc2ccc(C(=O)O)cc2)C1	none
COc1ccc2oc3ccc(OC)cc3c(=O)c2c1	none
Cc1nnc(SCC(=O)Nc2sccc2C#N)n1Cc1ccccc1	none
O=C(CN1CCN(S(=O)(=O)c2ccccc2)CC1)Nc1ccc(Cl)c(Cl)c1	CYP2C19 inhib 77.1
CCOC(=O)N1CCN(S(=O)(=O)c2cc(Br)cc3c2N(C(=O)CC)CC3)CC1	none
Cc1cccc(C)c1NC(=O)C1(N(Cc2ccco2)C(=O)c2ccccn2)CCCC1	CYP2C9 inh 62.7
Cc1ccc(CNC(=O)CSc2c3c(nc4cc(Cl)ccc24)CCCC3)o1	CYP2C19 inhib 80
COc1ccc(N2CCN(C(=O)c3ccc(NS(=O)(=O)c4cccc(F)c4)cc3)CC2)cc1	CYP2C9 inh 90
CC(C)(C)NC(=O)C(c1ccncc1)N(Cc1cccs1)C(=O)Cn1nnc(-c2cccs2)n1 (stereo unspecified)	CYP2C19 inhib 92.0, CYP2C9 inh 91.8
CC(=O)Nc1ccc(NC(=O)CN(C)CCC#N)cc1	none
CCCCn1c(=O)n(CC(=O)Nc2c(CC)cccc2CC)c(=O)c2c1nc(CO)n2CCC	none
CCCCCc1nnc(NC(=O)C(=O)OCC)s1	none

Screens: PubChem BioAssay, several laboratories
